Assay outcomes from PubChem.
Eya2 phos inh: qHTS Assay for Inhibitors of the Phosphatase Activity of Eya2 | Potency, µM (doses to about 76.9 µM), for inactives: at the highest dose activity, negative = inhibition, actives largely listed as inhibitors | recombinant Eya2, OMFP fluorescence dephosphorylation (OMFP is methylfluorescein phosphate) | Protein phosphatase EYA2 (Homo sapiens), O00167 | hit rate 0.006% among 330,000 | AID 488837, 2010; also: % is scaled to controls: 0 for no effect and ±100 for the full control effect
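Eya2 (0.2 uM) preincubated 10 min at ambient with compound, then OMFP substrate added at 50 uM; 10 min reaction in 50 mM HEPES pH 7.5, 50 mM NaCl, 5 uM MgCl2, 0.05% BSA, 1 mM DTT. Fluorescence read at Ex 485/Em 525 nm.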
USP2a block: qHTS Assay for Inhibitors of Ubiquitin-specific Protease USP2a Using CHOP2 as the Reporter; Ubiquitin carboxyl-terminal hydrolase 2 (Homo sapiens), O75604; USP2 core, Ub-CHOP2 coupled fluorogenic reporter, 485/531; Potency, µM (top dose mostly 38.3 µM), for inactives: at the highest dose activity change, negative = inhibition, actives largely listed as inhibitors; hit rate 0.01% among 330,000; AID 463254, 2010;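 also: plate controls were DMSO wells for no effect and full inhibition by NEM control for full effect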
Target sequence (O75604 whole entry, looked up): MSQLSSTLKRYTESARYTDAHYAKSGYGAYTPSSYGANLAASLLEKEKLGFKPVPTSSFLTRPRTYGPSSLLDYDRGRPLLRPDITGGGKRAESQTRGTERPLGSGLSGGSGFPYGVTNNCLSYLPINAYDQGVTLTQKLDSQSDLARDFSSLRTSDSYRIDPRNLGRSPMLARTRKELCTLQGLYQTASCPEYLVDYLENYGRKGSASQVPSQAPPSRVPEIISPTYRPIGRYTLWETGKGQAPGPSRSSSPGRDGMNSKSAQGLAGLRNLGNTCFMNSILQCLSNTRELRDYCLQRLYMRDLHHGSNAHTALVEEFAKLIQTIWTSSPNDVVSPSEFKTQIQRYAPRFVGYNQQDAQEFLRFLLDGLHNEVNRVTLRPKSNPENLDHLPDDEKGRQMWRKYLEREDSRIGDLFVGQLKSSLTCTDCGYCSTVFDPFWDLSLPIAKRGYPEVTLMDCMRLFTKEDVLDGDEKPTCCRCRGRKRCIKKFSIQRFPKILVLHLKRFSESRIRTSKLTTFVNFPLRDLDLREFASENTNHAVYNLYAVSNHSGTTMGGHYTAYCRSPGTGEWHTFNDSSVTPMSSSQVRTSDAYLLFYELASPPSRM
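USP2 core (10nM final) preincubated 30min RT with compound in 20mM Tris-HCl pH 8.0, 2mM CaCl2, 2mM beta-mercaptoethanol, 0.05% CHAPS; 25nM Ub-CHOP2 plus 25nM reporter substrate added, fluorescence (Ex485/Em531) read after 60min.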
p53 reactivator: qHTS assay for re-activators of p53 using a Luc reporter; AID 504706, 2011; Potency, µM (doses to about 92.2 µM), without a hit: at the highest dose activity change, positive = activation, most hits filed as activators; hit rate 0.063% among 320,000; H1299 p53-A138V BP100-luciferase reporter, luminescence, 24 h; also: % of control where 0% means no effect; nearly all actives have a fitted effect of over 45% in size
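p53-null H1299 cells stably carrying temperature-sensitive p53-A138V and a BP100-luciferase reporter were pinned with compounds (4-point, 1:5 series) and held 24 hrs at 37 deg C. Luminescence was read 10 min after detection reagent.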
BCR signal inh: qHTS Assay to Find Inhibitors of Chronic Active B-Cell Receptor Signaling; AID 493014, 2011; hit rate 0.05% among 340,000; ABC-DLBCL IkBa-CBG/CBR reporter, luminescence ratio, 4 h; Potency, µM (doses to about 46.1 µM), without a hit: at the top dose activity change, negative = inhibition, actives largely listed as inhibitors; active = well fitted inhibition curve with a large enough effect in the signal ratio, with a control signal flat, not every such curve was filed as active; inconclusive = small, poorly fitted or top-dose-only effect, or effect the other way, or a change in a side signal; the % refers to the signal ratio;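 also: plate controls were basal doxycycline-induced cells for no effect and cells given 10 µM MG132 for full effect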
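Doxycycline induced both beetle luciferases in TMD8 lymphoma cells; IKK-driven degradation limits the IkappaBalpha-fused green signal, while red luminescence normalises for cell number and nonspecific effects. Compounds tested up to 46 uM, 4 hrs.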
B2AR arrestin: qHTS assay of beta-arrestin-biased ligands of beta2-adrenergic receptor; hit rate 0.02% among 330,000; beta-arrestin recruitment to beta2AR, cell-based reporter; Potency, µM (top dose mostly 46.1 µM), inactives show at the top dose activation, actives largely listed as activators; Beta-2 adrenergic receptor (Homo sapiens), P07550;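 also: 0% = DMSO controls and full agonism = EC100 isoproterenol or metaproterenol; nearly all actives have a fitted effect of over 65% in size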
An asterisk follows results filed as active; [ ] = remark or other dose. Hits are enriched below; roughly 0.15% of the tested compounds scored in any of these assays. Unless noted, calls follow the shape of the dose curve; as a rule, active = well fitted curve in the direction sought with a large enough effect; inconclusive = small, poorly fitted or top-dose-only effect, or another doubt; inactive = no such curve, though single readings can be large; an effect the other way counts as inactive or inconclusive. Potency is read from the fitted curve at half-maximal effect.

How did COc1ccc(C2C(=O)N(C3CCC(C)CC3)CC(=O)N2Cc2ccc(C)cc2)cc1OC (centres undefined) do in these assays?
BCR signal inh: 0%

What do the screens show for `C(=N\NC1=Nc2cccc3cccc1c23)/c1ccccc1`?
Eya2 phos inh: -10%; USP2a block: 12%; p53 reactivator: 50µM*; BCR signal inh: inconclusive; B2AR arrestin: 3%

What do the screens show for `COc1ccc(N2CCN(c3ncnc4c3cnn4-c3ccc(F)cc3)CC2)cc1`?
BCR signal inh: 1%

How did COc1cc(/C=C2\OC(=O)c3c(OC)cccc32)ccc1O do in these assays?
Eya2 phos inh: -9%; USP2a block: 2%; p53 reactivator: 6%; BCR signal inh: 9.2µM*; B2AR arrestin: 0%

Results for COc1ccc(C2C(=O)N(C3CCCCCC3)CC(=O)N2Cc2ccccc2)cc1 (centres undefined) ?
BCR signal inh: -5%

What do the screens show for `N#Cc1cc(Oc2cccc3cccnc23)c(-n2nnc3ccccc32)cc1C#N`?
Eya2 phos inh: -6%; USP2a block: -4%; p53 reactivator: -36%; BCR signal inh: 7.9µM*; B2AR arrestin: 0%

How did O=C1C2=C(C(=O)c3ccccc31)C1O[C@](CCCCN3C(=O)c4ccccc4C3=O)(Cc3ccccc31)O2 do in these assays?
Eya2 phos inh: -3%[15.4 µM]; USP2a block: 1%[7.66 µM]; BCR signal inh: inconclusive; B2AR arrestin: 0%[9.22 µM]

How did CCC12CN3CC(CC)(CN(C1)C3c1c[nH]c3ccccc13)C2=O (centres undefined) do in these assays?
BCR signal inh: 14%

Results for O=C1/C(=C\c2ccco2)CCC/C1=C\c1ccco1 ?
Eya2 phos inh: 6%; USP2a block: 3%; p53 reactivator: 25µM*; BCR signal inh: -14%; B2AR arrestin: 9%

What do the screens show for `Fc1ccc(CNc2ncnc3c2c(-c2ccccc2)cn3-c2ccccc2)cc1`?
BCR signal inh: 21%

How did O=C(OC[C@H]1O[C@@H](OC(=O)c2cc(O)c(O)c(OC(=O)c3cc(O)c(O)c(O)c3)c2)[C@H](OC(=O)c2cc(O)c(O)c(OC(=O)c3cc(O)c(O)c(O)c3)c2)[C@@H](OC(=O)c2cc(O)c(O)c(OC(=O)c3cc(O)c(O)c(O)c3)c2)[C@@H]1OC(=O)c1cc(O)c(O)c(OC(=O)c2cc(O)c(O)c(O)c2)c1)c1cc(O)c(O)c(OC(=O)c2cc(O)c(O)c(O)c2)c1 do in these assays?
Eya2 phos inh: 2%; USP2a block: 5µM*; p53 reactivator: -4%; BCR signal inh: inconclusive; B2AR arrestin: 0%

What do the screens show for `COc1cc2cc(C(=O)N3CCOCC3)cc(-c3ccc(C)cc3)c2cc1OC`?
Eya2 phos inh: -9%; USP2a block: 0%; p53 reactivator: -3%; BCR signal inh: 16µM*; B2AR arrestin: -1%

What do the screens show for `COc1ccc(OC)c(/C=N/NC(=O)c2[nH]nc3c2CCc2ccccc2-3)c1`?
Eya2 phos inh: 5%; USP2a block: 2%; p53 reactivator: 10%; BCR signal inh: inconclusive; B2AR arrestin: 0%

How did Cc1ccc(CNC(=O)c2c(Nc3ccccc3C)sc(C(=O)c3ccc(F)cc3)c2N)cc1 do in these assays?
BCR signal inh: 22µM*

How did COC(=O)c1ccccc1NC(=O)c1ccccc1OC do in these assays?
Eya2 phos inh: -19%; USP2a block: 1%; p53 reactivator: 0%; BCR signal inh: -7%; B2AR arrestin: 0%

Results for COc1ccccc1C(=O)Nc1ccccc1SC(=O)c1ccccc1OC ?
Eya2 phos inh: -1%; USP2a block: 2%; p53 reactivator: 13µM*; BCR signal inh: inconclusive; B2AR arrestin: 0%

Results for COc1ccc(-c2csc(Nc3ncccc3C)n2)cc1 ?
Eya2 phos inh: 2%; USP2a block: 1%; p53 reactivator: 45µM*; BCR signal inh: inconclusive; B2AR arrestin: 0%

Results for O=c1cc(-c2ccccc2)[nH]c2ccccc12 ?
Eya2 phos inh: -2%; USP2a block: 2%; p53 reactivator: 24%; BCR signal inh: 11µM*; B2AR arrestin: 0%

Results for CCOC(=O)c1cnc(Nc2nc3ccccc3o2)nc1CSC(=S)N(CC)CC ?
Eya2 phos inh: 4%; USP2a block: 3%; p53 reactivator: inconclusive; BCR signal inh: 0.58µM*; B2AR arrestin: inconclusive

Results for COc1cc(C(=S)N2CCOCC2)ccc1OS(=O)(=O)c1ccccc1[N+](=O)[O-] ?
Eya2 phos inh: -6%; USP2a block: 2%; p53 reactivator: 8%; BCR signal inh: inconclusive; B2AR arrestin: -1%

Results for NC(N)=N/N=C/c1ccc(OCc2ccccc2Cl)cc1 ?
Eya2 phos inh: 35µM*; USP2a block: -28%; p53 reactivator: -16%; BCR signal inh: inconclusive; B2AR arrestin: 0%

What do the screens show for `NCC1OC(O[C@H]2[C@H](O)[C@@H](OC3C(O)C(N)CC(N)C3OC3OC(CO)C(O)C(O)C3N)O[C@@H]2CO)C(N)C(O)C1O` (some centres undefined)?
Eya2 phos inh: -6%

Results for Nc1nc2c(nc(Br)n2C2OC3COP(=O)(O)O[C@@H]3C2O)c(=O)[nH]1 (some centres undefined) ?
Eya2 phos inh: 2%

Results for COc1ccc(-c2cc3ncc(C)n3c(Nc3ncccc3C(N)=O)n2)cc1OC ?
Eya2 phos inh: 2%

How did Clc1ccc(CSc2snnc2-c2ccccc2)c(Cl)c1 do in these assays?
Eya2 phos inh: 4%; USP2a block: 1%; p53 reactivator: 40µM*; BCR signal inh: 13%; B2AR arrestin: 0%

How did COc1cc(/C=C2\SC(c3ccc(C)cc3)=NC2=O)ccc1O do in these assays?
Eya2 phos inh: 0%; USP2a block: -1%; p53 reactivator: 9%; BCR signal inh: -10%; B2AR arrestin: 0%

Results for Cc1ccc(C[C@H](C(=O)O)N2C(=O)c3ccc(C(=O)O)cc3C2=O)c(C)c1 ?
Eya2 phos inh: -3%; USP2a block: 3%; BCR signal inh: -2%; B2AR arrestin: 0%

How did COC(=O)C1=C(C)N(Cc2ccccc2)C(=NCC2CC2)N[C@H]1c1ccc(Br)cc1 do in these assays?
Eya2 phos inh: -9%; USP2a block: 0%; BCR signal inh: inconclusive; B2AR arrestin: 0%
